Common to all, as to test: DAPPL (digital affinity profiling via proximity ligation, sequencing); 10 mM Tris-HCl pH 7.5, 50 mM NaCl, 1 mM DTT, 4% glycerol, room temperature, 30 min; GST-TFs on glutathione beads, 16-mer random dsDNA library, 0.1% formaldehyde crosslink after washing; high values mean tight binding
One assay has as its target T1, FEV (Homo sapiens, UniProt Q99581 1-238).
T1 sequence: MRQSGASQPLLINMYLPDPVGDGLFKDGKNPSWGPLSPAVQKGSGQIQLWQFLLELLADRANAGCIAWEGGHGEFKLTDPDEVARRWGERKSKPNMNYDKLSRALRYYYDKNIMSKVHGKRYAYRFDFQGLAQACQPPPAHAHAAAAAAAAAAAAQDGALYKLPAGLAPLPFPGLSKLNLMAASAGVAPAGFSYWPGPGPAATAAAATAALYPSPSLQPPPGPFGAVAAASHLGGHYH
The conditions noted are these: protein: recombinant; tags: N-terminal GST; dsDNA, one strand shown. Put shortly:
(§1)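 Binding signal is given per hexamer as its read frequency for a factor divided by its frequency in the tag-only sample. GST-fused human transcription factors were expressed in yeast, captured on glutathione beads, barcoded with DNA and pooled with that sample, then incubated with 200 nmole of a 16-mer random double-stranded DNA library in Tris/NaCl/DTT/glycerol buffer for 30 min at room temperature. The pools were then washed, crosslinked, proximity-ligated, amplified by PCR and sequenced on an Illumina NextSeq500.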

The target in another assay is ETV5 (Homo sapiens, UniProt P41161 1-510). The conditions noted are these: protein: recombinant; tags: N-terminal GST; dsDNA, one strand shown. The method, boiled down:
as §1

Another assay addresses HSF1 (Homo sapiens, UniProt Q00613 1-529). The conditions noted are these: protein: recombinant; tags: N-terminal GST; chain copies: 3; dsDNA, one strand shown. Put shortly:
as §1

The next assay addresses T2, SPIC (Homo sapiens, UniProt Q8N5J4 1-248).
T2 sequence: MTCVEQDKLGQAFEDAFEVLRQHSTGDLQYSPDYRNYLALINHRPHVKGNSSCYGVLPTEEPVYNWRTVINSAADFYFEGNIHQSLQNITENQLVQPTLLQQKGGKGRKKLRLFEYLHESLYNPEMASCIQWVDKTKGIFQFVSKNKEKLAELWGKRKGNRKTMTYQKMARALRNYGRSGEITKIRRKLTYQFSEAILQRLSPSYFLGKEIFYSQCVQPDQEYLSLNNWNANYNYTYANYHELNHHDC
The following applies: protein: recombinant; tags: N-terminal GST; dsDNA, one strand shown. Put shortly: as §1

The target in a further assay is ELF4 (Homo sapiens, UniProt Q99607 1-663). The conditions noted are these: protein: recombinant; tags: N-terminal GST; dsDNA, one strand shown. Put shortly:
as §1

The target in another assay is T3, ELK4 (Homo sapiens, UniProt P28324-2 1-405).
T3 sequence: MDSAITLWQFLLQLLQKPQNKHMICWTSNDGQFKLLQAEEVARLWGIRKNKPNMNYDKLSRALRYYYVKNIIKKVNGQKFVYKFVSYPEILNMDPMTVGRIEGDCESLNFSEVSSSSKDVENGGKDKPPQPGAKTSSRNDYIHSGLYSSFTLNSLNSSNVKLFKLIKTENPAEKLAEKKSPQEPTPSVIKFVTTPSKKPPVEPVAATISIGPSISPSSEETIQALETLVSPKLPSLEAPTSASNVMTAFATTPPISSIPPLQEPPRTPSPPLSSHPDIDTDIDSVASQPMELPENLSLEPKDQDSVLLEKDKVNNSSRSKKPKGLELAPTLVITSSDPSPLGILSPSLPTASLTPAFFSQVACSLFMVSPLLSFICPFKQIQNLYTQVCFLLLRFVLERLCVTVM
The conditions noted are these: protein: recombinant; tags: N-terminal GST; dsDNA, one strand shown. Put shortly:
as §1

The target in another assay is T4, ETV2 (Homo sapiens, UniProt O00321 1-342).
T4 sequence: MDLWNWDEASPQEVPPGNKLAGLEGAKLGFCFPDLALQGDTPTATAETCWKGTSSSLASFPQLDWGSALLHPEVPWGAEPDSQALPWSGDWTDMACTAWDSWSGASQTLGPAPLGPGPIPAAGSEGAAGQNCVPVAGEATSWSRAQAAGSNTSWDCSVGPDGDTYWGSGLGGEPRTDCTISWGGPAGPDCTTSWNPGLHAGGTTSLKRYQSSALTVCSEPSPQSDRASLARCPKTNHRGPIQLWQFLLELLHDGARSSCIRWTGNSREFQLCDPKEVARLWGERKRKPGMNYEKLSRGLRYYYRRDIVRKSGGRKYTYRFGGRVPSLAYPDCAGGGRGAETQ
The conditions noted are these: protein: recombinant; tags: N-terminal GST; dsDNA, one strand shown. Put shortly:
as §1

Another assay concerns the target T5, ELF3 (Homo sapiens, UniProt P78545 1-371).
T5 sequence: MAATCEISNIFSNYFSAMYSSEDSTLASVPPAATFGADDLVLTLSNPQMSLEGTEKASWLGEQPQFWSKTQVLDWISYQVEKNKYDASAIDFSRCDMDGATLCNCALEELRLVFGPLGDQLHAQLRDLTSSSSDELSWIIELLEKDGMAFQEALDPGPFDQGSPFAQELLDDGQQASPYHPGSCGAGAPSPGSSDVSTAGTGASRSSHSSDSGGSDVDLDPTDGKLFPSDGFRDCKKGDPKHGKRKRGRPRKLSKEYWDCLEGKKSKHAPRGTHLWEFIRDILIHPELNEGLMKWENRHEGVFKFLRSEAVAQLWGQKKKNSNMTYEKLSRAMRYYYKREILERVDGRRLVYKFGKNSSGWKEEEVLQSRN
The conditions noted are these: protein: recombinant; tags: N-terminal GST; dsDNA, one strand shown. The method, boiled down: as §1

For the next assay, the target named is CRX (Homo sapiens, UniProt O43186 1-299). The conditions noted are these: protein: recombinant; tags: N-terminal GST; dsDNA, one strand shown. The method, boiled down: as §1
The next assay addresses ETV1 (Homo sapiens, UniProt P50549 1-477). The following applies: protein: recombinant; tags: N-terminal GST; dsDNA, one strand shown. Put shortly: as §1
The target of another assay is T6, ERF (Homo sapiens, UniProt P50548 1-548).
T6 sequence: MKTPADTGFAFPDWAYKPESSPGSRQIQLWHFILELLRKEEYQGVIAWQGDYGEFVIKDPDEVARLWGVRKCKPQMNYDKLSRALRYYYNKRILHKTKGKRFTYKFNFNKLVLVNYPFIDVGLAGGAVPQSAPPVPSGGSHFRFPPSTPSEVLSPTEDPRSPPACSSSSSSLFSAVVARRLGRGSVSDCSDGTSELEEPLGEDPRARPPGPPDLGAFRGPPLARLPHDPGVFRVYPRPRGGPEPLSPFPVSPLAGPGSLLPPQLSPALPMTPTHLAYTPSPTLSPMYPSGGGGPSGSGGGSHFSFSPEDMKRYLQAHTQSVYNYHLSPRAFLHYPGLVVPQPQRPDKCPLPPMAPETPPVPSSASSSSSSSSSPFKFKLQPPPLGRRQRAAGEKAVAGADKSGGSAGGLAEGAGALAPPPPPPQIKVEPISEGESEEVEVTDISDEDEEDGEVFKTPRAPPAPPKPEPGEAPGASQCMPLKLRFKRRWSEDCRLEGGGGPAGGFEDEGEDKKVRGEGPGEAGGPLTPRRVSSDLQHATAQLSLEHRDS
The following applies: protein: recombinant; tags: N-terminal GST; dsDNA, one strand shown. The method, boiled down:
as §1

The target in the next assay is T7, ETV3L (Homo sapiens, UniProt Q6ZN32 1-361).
T7 sequence: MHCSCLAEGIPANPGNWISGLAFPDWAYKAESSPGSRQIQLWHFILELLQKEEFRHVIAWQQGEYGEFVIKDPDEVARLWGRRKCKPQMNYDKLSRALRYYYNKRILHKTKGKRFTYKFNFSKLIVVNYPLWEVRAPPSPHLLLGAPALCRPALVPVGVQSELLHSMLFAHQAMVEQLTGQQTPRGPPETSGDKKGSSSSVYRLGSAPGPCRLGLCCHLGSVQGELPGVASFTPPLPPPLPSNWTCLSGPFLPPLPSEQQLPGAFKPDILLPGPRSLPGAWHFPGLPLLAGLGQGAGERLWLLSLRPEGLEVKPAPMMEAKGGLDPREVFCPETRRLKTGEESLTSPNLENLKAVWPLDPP
The conditions noted are these: protein: recombinant; tags: N-terminal GST; dsDNA, one strand shown. The method, boiled down: as §1

For a further assay, the target named is T8, ETS2 (Homo sapiens, UniProt P15036 1-469).
T8 sequence: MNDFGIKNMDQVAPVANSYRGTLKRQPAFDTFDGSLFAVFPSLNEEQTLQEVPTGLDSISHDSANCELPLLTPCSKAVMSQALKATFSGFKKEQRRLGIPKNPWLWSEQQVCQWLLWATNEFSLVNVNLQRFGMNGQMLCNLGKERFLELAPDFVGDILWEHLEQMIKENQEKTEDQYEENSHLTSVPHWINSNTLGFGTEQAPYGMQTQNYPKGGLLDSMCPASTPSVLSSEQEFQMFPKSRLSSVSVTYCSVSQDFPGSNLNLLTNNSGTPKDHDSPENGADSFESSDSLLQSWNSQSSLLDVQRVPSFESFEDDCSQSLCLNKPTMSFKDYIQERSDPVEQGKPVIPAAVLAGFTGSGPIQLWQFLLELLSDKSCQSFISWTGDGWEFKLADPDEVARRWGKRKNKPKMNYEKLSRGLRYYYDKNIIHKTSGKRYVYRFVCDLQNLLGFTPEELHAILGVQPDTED
The following applies: protein: recombinant; tags: N-terminal GST; dsDNA, one strand shown. Put shortly:
as §1

In the next assay the target is T9, SPDEF (Homo sapiens, UniProt O95238 1-335).
T9 sequence: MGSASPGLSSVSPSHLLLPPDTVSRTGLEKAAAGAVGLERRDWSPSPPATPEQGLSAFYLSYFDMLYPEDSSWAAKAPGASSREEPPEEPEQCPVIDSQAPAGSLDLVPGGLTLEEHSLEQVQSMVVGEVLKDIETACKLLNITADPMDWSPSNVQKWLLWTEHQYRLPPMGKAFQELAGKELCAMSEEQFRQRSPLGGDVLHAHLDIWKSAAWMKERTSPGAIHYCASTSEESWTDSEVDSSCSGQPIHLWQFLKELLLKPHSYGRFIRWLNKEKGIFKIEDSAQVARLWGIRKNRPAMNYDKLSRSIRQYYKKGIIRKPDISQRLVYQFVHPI
The following applies: protein: recombinant; tags: N-terminal GST; dsDNA, one strand shown. Put shortly:
as §1

The target of the next assay is T10, ETV7 (Homo sapiens, UniProt Q9Y603 1-341).
T10 sequence: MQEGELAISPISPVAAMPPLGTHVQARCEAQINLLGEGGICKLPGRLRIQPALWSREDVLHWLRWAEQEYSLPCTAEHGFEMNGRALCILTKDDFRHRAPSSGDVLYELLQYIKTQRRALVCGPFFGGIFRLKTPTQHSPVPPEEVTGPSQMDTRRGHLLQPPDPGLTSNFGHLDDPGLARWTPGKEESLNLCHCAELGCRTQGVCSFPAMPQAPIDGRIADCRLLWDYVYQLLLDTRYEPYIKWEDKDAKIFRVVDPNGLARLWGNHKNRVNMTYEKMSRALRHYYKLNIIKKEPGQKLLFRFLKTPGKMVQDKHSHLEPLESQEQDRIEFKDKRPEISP
The following applies: protein: recombinant; tags: N-terminal GST; dsDNA, one strand shown. Put shortly:
as §1

The target in a further assay is T11, ELF5 (Homo sapiens, UniProt Q9UKW6-2 1-255).
T11 sequence: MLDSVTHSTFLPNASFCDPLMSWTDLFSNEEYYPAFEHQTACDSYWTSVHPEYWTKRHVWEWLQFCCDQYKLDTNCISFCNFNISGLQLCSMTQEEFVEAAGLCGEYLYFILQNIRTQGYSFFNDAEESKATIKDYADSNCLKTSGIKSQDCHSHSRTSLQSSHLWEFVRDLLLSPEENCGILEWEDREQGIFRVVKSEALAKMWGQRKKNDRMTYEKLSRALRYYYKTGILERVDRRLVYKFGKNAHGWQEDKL
The conditions noted are these: protein: recombinant; tags: N-terminal GST; dsDNA, one strand shown. The method, boiled down: as §1

The target in a further assay is T12, ETV3 (Homo sapiens, UniProt P41162-2 1-143).
T12 sequence: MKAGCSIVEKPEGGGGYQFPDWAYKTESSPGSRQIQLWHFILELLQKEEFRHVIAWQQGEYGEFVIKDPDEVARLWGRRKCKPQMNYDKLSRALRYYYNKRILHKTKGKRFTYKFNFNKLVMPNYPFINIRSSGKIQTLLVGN
The conditions noted are these: protein: recombinant; tags: N-terminal GST; dsDNA, one strand shown. Put shortly:
as §1

In a further assay the target is ETV6 (Homo sapiens, UniProt P41212 1-452). The conditions noted are these: protein: recombinant; tags: N-terminal GST; dsDNA, one strand shown. Put shortly:
as §1

Sequence of ETV1 (P50549 whole entry): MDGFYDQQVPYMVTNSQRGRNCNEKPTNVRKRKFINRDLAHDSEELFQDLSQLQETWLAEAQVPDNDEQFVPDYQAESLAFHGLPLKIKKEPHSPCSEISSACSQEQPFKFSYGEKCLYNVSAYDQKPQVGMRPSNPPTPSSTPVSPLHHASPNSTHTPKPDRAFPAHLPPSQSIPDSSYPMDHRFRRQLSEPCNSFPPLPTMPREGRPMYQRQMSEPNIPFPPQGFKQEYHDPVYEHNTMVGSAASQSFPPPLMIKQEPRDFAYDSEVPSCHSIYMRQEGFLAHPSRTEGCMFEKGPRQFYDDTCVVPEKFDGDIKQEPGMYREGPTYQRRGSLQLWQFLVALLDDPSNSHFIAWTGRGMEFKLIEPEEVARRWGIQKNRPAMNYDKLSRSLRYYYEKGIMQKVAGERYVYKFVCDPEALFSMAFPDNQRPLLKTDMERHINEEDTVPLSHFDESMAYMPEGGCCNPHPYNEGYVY
Sequence of HSF1 (Q00613 whole entry): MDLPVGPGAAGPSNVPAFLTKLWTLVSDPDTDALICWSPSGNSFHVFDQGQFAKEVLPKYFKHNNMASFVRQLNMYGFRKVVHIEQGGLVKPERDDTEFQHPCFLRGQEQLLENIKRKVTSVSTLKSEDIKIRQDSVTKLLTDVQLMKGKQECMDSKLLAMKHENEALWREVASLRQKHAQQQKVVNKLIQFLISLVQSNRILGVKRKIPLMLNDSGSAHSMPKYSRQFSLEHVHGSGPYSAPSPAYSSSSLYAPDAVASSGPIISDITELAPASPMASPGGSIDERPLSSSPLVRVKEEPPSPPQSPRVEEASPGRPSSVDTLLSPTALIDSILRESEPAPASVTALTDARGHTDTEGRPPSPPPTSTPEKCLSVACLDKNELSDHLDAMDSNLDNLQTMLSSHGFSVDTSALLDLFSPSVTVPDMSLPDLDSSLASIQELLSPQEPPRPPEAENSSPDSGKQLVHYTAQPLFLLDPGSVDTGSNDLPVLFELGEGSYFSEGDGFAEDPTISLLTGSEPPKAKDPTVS
Sequence of ETV5 (P41161 whole entry): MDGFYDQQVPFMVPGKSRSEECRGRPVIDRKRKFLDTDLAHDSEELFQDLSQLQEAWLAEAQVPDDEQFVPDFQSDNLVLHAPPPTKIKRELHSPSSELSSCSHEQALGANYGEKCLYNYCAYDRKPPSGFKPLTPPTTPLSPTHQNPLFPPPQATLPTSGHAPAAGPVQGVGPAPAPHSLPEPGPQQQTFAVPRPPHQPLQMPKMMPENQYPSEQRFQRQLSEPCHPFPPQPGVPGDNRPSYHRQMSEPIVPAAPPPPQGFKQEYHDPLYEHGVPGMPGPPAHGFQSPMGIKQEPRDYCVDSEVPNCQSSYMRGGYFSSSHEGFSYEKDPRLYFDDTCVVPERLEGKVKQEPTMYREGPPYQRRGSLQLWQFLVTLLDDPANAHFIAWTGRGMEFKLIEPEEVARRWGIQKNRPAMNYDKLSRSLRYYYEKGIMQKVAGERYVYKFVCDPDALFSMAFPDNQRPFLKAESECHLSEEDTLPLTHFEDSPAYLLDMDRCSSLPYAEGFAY
Sequence of CRX (O43186 whole entry): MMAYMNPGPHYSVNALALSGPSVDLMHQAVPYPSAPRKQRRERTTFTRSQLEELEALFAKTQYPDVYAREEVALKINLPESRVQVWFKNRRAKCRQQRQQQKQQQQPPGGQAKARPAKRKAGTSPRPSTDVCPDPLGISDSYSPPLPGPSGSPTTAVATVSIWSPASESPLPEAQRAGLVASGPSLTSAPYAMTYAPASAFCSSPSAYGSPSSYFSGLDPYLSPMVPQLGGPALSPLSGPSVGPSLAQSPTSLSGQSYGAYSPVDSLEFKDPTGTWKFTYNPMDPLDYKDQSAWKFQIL
Sequence of ELF4 (Q99607 whole entry): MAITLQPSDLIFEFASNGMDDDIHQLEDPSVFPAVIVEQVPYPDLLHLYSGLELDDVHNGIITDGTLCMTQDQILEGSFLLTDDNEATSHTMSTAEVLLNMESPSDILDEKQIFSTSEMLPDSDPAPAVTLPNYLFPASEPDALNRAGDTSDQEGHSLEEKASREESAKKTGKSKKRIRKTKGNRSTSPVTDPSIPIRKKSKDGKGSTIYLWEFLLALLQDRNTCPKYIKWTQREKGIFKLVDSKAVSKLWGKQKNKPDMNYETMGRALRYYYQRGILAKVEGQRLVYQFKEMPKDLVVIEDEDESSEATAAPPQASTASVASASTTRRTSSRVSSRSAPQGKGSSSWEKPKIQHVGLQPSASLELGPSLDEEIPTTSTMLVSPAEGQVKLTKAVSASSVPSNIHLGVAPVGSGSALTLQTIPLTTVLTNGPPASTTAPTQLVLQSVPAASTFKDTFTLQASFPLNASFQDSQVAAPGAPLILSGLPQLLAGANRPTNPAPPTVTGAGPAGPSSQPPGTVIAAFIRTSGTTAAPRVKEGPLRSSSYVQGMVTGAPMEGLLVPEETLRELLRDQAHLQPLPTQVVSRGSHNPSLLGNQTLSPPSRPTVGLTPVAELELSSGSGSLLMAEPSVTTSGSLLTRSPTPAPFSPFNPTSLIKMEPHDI
Sequence of ETV6 (P41212 whole entry): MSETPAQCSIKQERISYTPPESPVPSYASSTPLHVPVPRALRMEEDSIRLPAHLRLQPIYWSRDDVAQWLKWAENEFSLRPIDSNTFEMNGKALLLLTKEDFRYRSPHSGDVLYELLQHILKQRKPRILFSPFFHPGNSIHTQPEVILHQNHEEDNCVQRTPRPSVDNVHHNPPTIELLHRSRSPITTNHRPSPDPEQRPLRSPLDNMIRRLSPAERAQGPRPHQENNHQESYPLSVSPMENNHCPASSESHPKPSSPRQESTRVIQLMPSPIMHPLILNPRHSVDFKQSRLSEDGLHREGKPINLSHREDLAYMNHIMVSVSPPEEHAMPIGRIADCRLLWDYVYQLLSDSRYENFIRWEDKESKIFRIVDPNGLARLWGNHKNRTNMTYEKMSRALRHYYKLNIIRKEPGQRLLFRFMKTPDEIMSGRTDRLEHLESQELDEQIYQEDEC

As for CTTCCG, the binding signal with FEV was 10.5 fold enrichment (6-mer frequency, TF over GST control); with ETV5 it was 8.45 fold enrichment (6-mer frequency, TF over GST control); in the assay with HSF1, 1.57 fold enrichment (6-mer frequency, TF over GST control); in the assay with SPIC, 7.54 fold enrichment (6-mer frequency, TF over GST control); with ELF4, 7.4 fold enrichment (6-mer frequency, TF over GST control); in the assay with ELK4 it was 6.22 fold enrichment (6-mer frequency, TF over GST control). Besides, the binding signal in the assay with ETV2 is 7.7 fold enrichment (6-mer frequency, TF over GST control); with ELF3 it was 6.78 fold enrichment (6-mer frequency, TF over GST control); with CRX, 1.27 fold enrichment (6-mer frequency, TF over GST control); in the assay with ETV1, 7.97 fold enrichment (6-mer frequency, TF over GST control); in the assay with ERF, 6.13 fold enrichment (6-mer frequency, TF over GST control); in the assay with ETV3L, 7.08 fold enrichment (6-mer frequency, TF over GST control). In addition, the binding signal in the assay with ETS2 was 8.04 fold enrichment (6-mer frequency, TF over GST control); with SPDEF it was 7.63 fold enrichment (6-mer frequency, TF over GST control); with ETV7, 7.48 fold enrichment (6-mer frequency, TF over GST control); with ELF5, 11.4 fold enrichment (6-mer frequency, TF over GST control); in the assay with ETV3, 8.47 fold enrichment (6-mer frequency, TF over GST control); in the assay with ETV6, 9.62 fold enrichment (6-mer frequency, TF over GST control).

The values above are taken from article PMC7862700, “An all-to-all approach to the identification of sequence-specific readers for epigenetic DNA modifications on cytosine”.
